Reference: PubChem BioAssay
The source made the active and inactive calls. Unless noted, no rule for the calls is given here.

Tests used:
[1] = liver-stage malaria parasite load reduction – cell-based, known kinase inhibitor set, luminescence, hepatoma host viability (AID 624392); conditions: Plasmodium liver stage in hepatoma cells, luciferase luminescence, concentration not given here; liver cell % of control: measured here: host liver cell viability; parasite % of control: stronger effect = lower value;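 also: infected cells incubated roughly two days before readout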
[2] = altered dexamethasone sensitivity, NF-kB reporter, cell-based, luciferase, IL-1B stimulus (AID 624486); conditions: IL-1B + dexamethasone, luminescence; percent of negative control (+Dex): actives lie on both sides, concentration not given here; z-score: measured here: IL-1B alone, no Dex;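 as to percent of negative control (+Dex): 100% = mean signal of vehicle control wells on the plate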
[3] = C. elegans survival during P. aeruginosa infection – whole organism (AID 651566);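 also: tested at 14 µM; sign flipped so higher z means a lower ratio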; conditions: C. elegans killed by P. aeruginosa, survival ratio
[4] = pro-inflammatory signaling induction in mouse macrophages – cell-based, murine, luminescence (AID 652131); conditions: murine macrophage pro-inflammatory reporter, stronger effect = higher value
[5] = molecular target: Cellular tumor antigen p53 (Homo sapiens) (UniProt P04637); assay: GFP-p53 level modulators in HPV16+ cells – imaging, known kinase inhibitor set, EGFP/DsRed ratio (AID 1053116); conditions: GFP-p53 stability, stronger effect = higher value; EGFP object count: measured here: GFP-p53 positive objects count;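 also: cells exposed to compounds for 24 h at 37 °C before reading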
[6] = inducers of IRF3 signaling, differentiated THP-1 – cell-based, PMA-stimulated THP-1, luminescence (AID 1053176); conditions: PMA-differentiated THP-1, IRF3 reporter luminescence; stronger effect = higher value
[7] = MELAS cybrid and Rieske KO viability enhancers – cell-based, MELAS cybrids, Rieske KO mouse fibroblasts, CellTiter-Glo, primary screen (AID 1508586;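 active = mean z-score across replicates of 1.96 or higher in either the MELAS or the Rieske mutant cell line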;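 also: z relative to plate mean and SD of compound and empty wells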); conditions: low glucose
[8] = MELAS cybrid survival, CellTiter-Glo 48 h, stronger effect = higher value
[9] = Rieske KO mouse fibroblast survival, CellTiter-Glo 72 h

Sequence of Cellular tumor antigen p53 (Homo sapiens) (P04637 whole entry, looked up): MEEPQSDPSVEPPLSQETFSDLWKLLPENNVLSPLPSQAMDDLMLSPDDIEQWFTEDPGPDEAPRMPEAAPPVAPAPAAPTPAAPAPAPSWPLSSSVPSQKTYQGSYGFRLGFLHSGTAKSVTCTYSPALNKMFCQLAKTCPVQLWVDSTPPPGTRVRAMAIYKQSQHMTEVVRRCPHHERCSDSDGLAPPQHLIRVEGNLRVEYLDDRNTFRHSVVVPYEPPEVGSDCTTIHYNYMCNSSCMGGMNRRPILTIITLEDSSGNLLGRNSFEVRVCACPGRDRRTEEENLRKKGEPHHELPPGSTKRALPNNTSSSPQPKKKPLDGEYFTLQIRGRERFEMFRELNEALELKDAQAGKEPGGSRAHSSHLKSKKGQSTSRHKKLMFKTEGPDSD

| SMILES | liver cell % of control [1] | parasite % of control [1] | percent of negative control (+Dex) [2] | z-score [2] | z-score [3] | z-score [4] | EGFP object count [5] | EGFP/DsRed ratio [5] | fraction signal [6] | z-score [7, 8] | z-score [7, 9] |
| --- | --- | --- | --- | --- | --- | --- | --- | --- | --- | --- | --- |
| COc1cc(N2CCN(C(C)C)CC2)ccc1Nc1nc(Nc2cccc(F)c2C(=O)O)c2cc[nH]c2n1 | 115% | 124% (inactive) | 100% (inactive) | -0.075 | 1.24 (inactive) | -0.341 (inactive) | 4 | 0.0569 (inactive) | 0.0115 (inactive) | -0.385 (inactive) | -0.236 |
| FC(F)(F)c1cccc(-c2nn3ncccc3c2-c2ccnc(Nc3ccc4c(c3)OCCO4)n2)c1 | 147% | 22.4% (inactive) | 90.5% (inactive) | 0.13 | -0.325 (inactive) | -0.458 (inactive) | 5.5 | 0.171 (inactive) | 0.007 (inactive) | -0.0141 (inactive) | -0.445 |
| Fc1ccc(Nc2nccc(-c3c(-c4ccc(C(F)(F)F)cc4)nn4ncccc34)n2)cc1F | 121% | 125% (inactive) | 94.5% (inactive) | 0.25 | 0.135 (inactive) | -0.216 (inactive) | 5.5 | 0.0976 (inactive) | 0.008 (inactive) | -0.717 (inactive) | -0.174 |
| Fc1ccc(-c2c(-c3ccncc3)nc3n2CCS3)cc1 | 113% | 89.2% (inactive) | 40% (active) | -5.96 | -1.12 (inactive) | 1.33 (inactive) | 1.5 | 0.0335 (inactive) | -0.0075 (inactive) | -0.499 (inactive) | -0.254 |
| Cc1cc(-c2ccco2)cc(C)c1/C=C/c1cncc(-c2nn[nH]n2)c1 | 90.5% | 119% (inactive) | 94% (inactive) | 0.125 | 0.545 (inactive) | 4.88 (inactive) | 3.5 | 0.0973 (inactive) | -0.008 (inactive) | -1.12 (inactive) | -0.188 |
| CS(=O)(=O)CCNCc1ccc(-c2ccc3ncnc(Nc4ccc(OCc5cccc(F)c5)c(C(F)(F)F)c4)c3c2)o1 | 105% | 99.7% (inactive) | 106% (inactive) | 1.84 | 0.48 (inactive) | -0.873 (inactive) | 1 | 0.00783 (inactive) | -0.0125 (inactive) | -0.506 (inactive) | -0.463 |
| O=C(NCC1CC1)c1ccc(-c2cccc(C(=O)NC3CC3)c2)cc1 | 164% | 130% (inactive) | 91.5% (inactive) | 1.28 | -0.465 (inactive) | 1.36 (inactive) | 4.5 | 0.0862 (inactive) | 0 (inactive) | -0.117 (inactive) | -0.418 |
| Cc1nnc(-c2cccc(-c3ccc(C(=O)NCC4CC4)cc3)c2)o1 | 102% | 99.2% (inactive) | 89.5% (inactive) | -0.24 | 0.175 (inactive) | -0.114 (inactive) | 4 | 0.0445 (inactive) | -0.01 (inactive) | 0.518 (inactive) | 0.121 |
| COc1cc(C)c(N(C)C(=O)CN(C)C)cc1Nc1nc(Nc2cccc(F)c2C(N)=O)c2cc[nH]c2n1 | 71.5% | 391% (inactive) | 110% (inactive) | 0.76 | 0.1 (inactive) | 0.717 (inactive) | 5 | 0.2 (inactive) | -0.0115 (inactive) | 3.65 (active) | 1.35 |
| COc1cccc(COc2cc(-n3cnc4ccccc43)sc2C(N)=O)c1 | 95% | 99.6% (inactive) | 87% (inactive) | -0.845 | 1.31 (inactive) | -0.593 (inactive) | 4 | 0.0452 (inactive) | -0.006 (inactive) | -0.15 (inactive) | 0.0931 |
| CCc1nccc2c1nc(-c1nonc1N)n2CC | 89.7% | 130% (inactive) | 67% (inactive) | -2.37 | -0.475 (inactive) | -0.569 (inactive) | 2.5 | 0.0232 (inactive) | 0.005 (inactive) | 0.0182 (inactive) | -0.326 |
| CS(=O)(=O)CCNCc1cc(-c2cc3c(Nc4ccc(OCc5cccc(F)c5)c(Cl)c4)ncnc3s2)cs1 | 91.2% | 132% (inactive) | 79.5% (inactive) | -0.645 | 0.375 (inactive) | 0.207 (inactive) | 4.5 | 0.11 (inactive) | -0.0035 (inactive) | -0.394 (inactive) | -0.666 |
